“And” between values parts separate entries of the source, which are not always exact repeats. Identical values can stand only once. Unmarked numbers belong to inactive results. The source made the active and inactive calls.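 How the source made its calls: active means GFP response above 150% of the DMSO control; inconclusive means Under 70 cell events counted for a yeast strain; inactive means the rest.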
Assay: yeast TOR pathway CIT2-GFP reporter retest – flow cytometry, third cherry pick, single plex, confirmation (AID 504340);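 further: median GFP fluorescence over all cells with no mother versus daughter split; sample signal as a ratio to the plate DMSO mean so 100% equals DMSO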
Settings: S. cerevisiae CIT2-GFP strain, 3 h, at 10 µM, hits give high values

In order of rising GFP response vs DMSO:
1. O=C(O)c1ccc2cccnc2c1O  88%
2. CC(=O)Nn1cnc2c(c1=O)C1(CCCC1)Cc1ccccc1-2  89.6%
3. COc1cc(=O)n(C)c2c(O)cccc12  92.8%
4. Cc1cc(C)c(NC(=O)CC(=O)c2ccccc2)c(Cl)c1  92.8%
5. Nc1cc(C(=O)O)c(N)c2c1C(=O)c1ccccc1C2=O  94.5%
6. OCc1ccnc2c(O)cccc12  94.5%
7. COc1ccc(N/C(C)=C/C(=O)c2ccccc2)cc1  94.5%
8. CCCCC(=O)NCCc1cc2c(OC)ccc(OC)c2[nH]c1=O  96.1%
9. CCc1c(C)nc2c(OC)cccc2c1Cl  97.7%
10. O=C(N/N=C/c1ccccc1)c1cccc2ccccc12  97.7%
11. COc1cccc(OCc2cc(C(=O)N3CCN(C)C(c4ccccc4)C3)no2)c1 (centres undefined)  97.7%
12. FC(F)Oc1cccc2cccnc12  97.7%
13. C[n+]1cccc2c(Br)ccc([O-])c21  97.7%
14. O=C(O)c1ccccc1-c1ccccc1C(=O)Nc1ccc(-c2nc3cc(Cl)ccc3o2)cc1  99.3%
15. Cc1ccc(C(=O)Nc2nc(-c3ccccn3)cs2)o1  99.3%
16. COC(=O)c1cc(=O)c2cccc(OC)c2[nH]1  101%
17. OCCN1CCN(c2ncnc3ccc(Br)cc23)CC1  101%
18. CS(=O)(=O)Oc1ccc(Br)c2cccnc12  103%
19. O=C(N/N=C/c1ccccc1F)c1cccc2ccccc12  104%
20. Cc1ccc2nc(-c3ccc(NC(=O)c4cccnc4)cc3)oc2c1  104%
21. CCCOCc1ccc(O)c2ncccc12  104%
22. CSc1nc(Nc2ccc(Cl)cc2)c(C#N)c(=O)[nH]1  104%
23. Cn1cccc1C(=O)Nc1nc(-c2ccccn2)cs1  106%
24. Cc1ccc(Nc2nc(N)[nH]c(=O)c2N=O)cc1  106%
25. CSc1nc(S(C)(=O)=O)nc2[nH]c(=O)[nH]c12  106%
26. COc1cccc(N/C=C/C(=O)c2ccc(Cl)cc2)c1  107%
27. CCc1sc(C(=O)Nc2nc(-c3ccccn3)cs2)cc1C  109%
28. CC(=O)C(CC(=O)N1CCCC1)C(=O)Nc1ccc(Cl)cc1 (centres undefined)  109%
29. COc1ccccc1Nc1nc(NCCO)nc(N)c1[N+](=O)[O-]  111%
30. CCOC(=O)CS(=O)(=O)c1nc(-c2ccccc2)cc(C(F)(F)F)n1  111%
31. CC(=O)Nn1cnc2c(c1=O)C1(CCCCC1)Cc1ccccc1-2  112%
32. O=C(Nc1ccccc1)ON=C1c2ccccc2-c2ccccc21  112%
33. COc1ccccc1Nc1nc(NCCC(C)C)nc(N)c1[N+](=O)[O-]  114%
34. CCC(C)Nc1nc(N)c([N+](=O)[O-])c(Nc2ccccc2OC)n1 (centres undefined)  114%
35. O=C(Nc1ccccc1Cl)ON=C1c2ccccc2-c2ccccc21  116%
36. CC(=O)C(Cl)C(=O)Nc1ccccc1 (centres undefined)  121%

In the case of `COCC(C)NC(=O)CCS(=O)(=O)c1nc(-c2ccc(OC)cc2)cc(C(F)(F)F)n1` (centres undefined), the GFP response vs DMSO is reported as 103% and 92.8%.
For `CNc1nc(N)c([N+](=O)[O-])c(Nc2ccccc2OC)n1`, the GFP response vs DMSO was 168% (active).
For `COc1ccccc1-c1cc(C(F)(F)F)nc(S(=O)(=O)CCCC(=O)NC(C)C)n1`, the GFP response vs DMSO was 104% and 94.5%.

— PubChem BioAssay AID504340 (NMMLSC, 2011)
